An excerpt weighted towards active compounds, which were near 2.9% of everything screened.
B2AR arrestin: agonists driving beta-arrestin recruitment to human beta2-adrenergic receptor | 330,000 tested, 0.02% active | Potency, µM (doses to about 46.1 µM), without a hit: at the highest dose activation, actives largely listed as activators | P07550 | beta-arrestin recruitment to beta2AR, cell-based reporter; active means well fitted activation curve with a large enough effect; inconclusive means small, poorly fitted or top-dose-only effect;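 further: potency means the concentration at half of the fitted maximal effect; 0% = DMSO controls and full agonism = EC100 isoproterenol or metaproterenol; nearly all actives have a fitted effect of over 65% in size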
DRD3 agonist: D3 dopamine receptor (human) agonism; P35462; D3R DiscoveRx beta-arrestin cells, luminescence, 90 min; max activation, %; 410,000 tested, 0.58% active; in the data active means max activation above about 30%; further: 0% is about no effect
Target sequence (P35462 whole entry, looked up): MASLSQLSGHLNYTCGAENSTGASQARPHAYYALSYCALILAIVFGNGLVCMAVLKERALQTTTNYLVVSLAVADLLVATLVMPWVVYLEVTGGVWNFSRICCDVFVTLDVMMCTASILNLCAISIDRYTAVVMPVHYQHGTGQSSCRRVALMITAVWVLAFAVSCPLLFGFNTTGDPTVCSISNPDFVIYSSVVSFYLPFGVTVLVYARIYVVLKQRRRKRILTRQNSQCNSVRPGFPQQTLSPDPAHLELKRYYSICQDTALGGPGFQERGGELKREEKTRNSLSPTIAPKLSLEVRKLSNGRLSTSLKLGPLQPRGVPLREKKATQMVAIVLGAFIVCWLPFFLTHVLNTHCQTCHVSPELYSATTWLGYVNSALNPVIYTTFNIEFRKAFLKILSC
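Cells at 1500/well, incubated overnight, then treated with pinned compounds (dopamine as control) for 90 min at 37 degrees C. DiscoveRx reagent added for 30 - 60 minutes at room temperature; luminescence read.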
D3 antag: D3 dopamine receptor (human) antagonism; P35462; D3R cells, DiscoveRx beta-arrestin luminescence, antagonist mode; hits give low values; max response, negative = inhibition, %; 360,000 tested, 2.5% active; in the data active means max response below about -50%; inconclusive means no clear call, values can overlap the other calls; further: on the % scale 0 is the no-effect control and ±100 the full control effect
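Cells plated overnight at 1500 cells/well, then exposed to library compounds with dopamine controls for 90 minutes at 37 degrees C. DiscoveRx reagent added for 30–60 minutes at room temperature; luminescence read, quantitative HTS format.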
TSHR antag: human thyrotropin receptor antagonism. TSHR-expressing cells, TSH-stimulated cAMP HTRF, 2 h; hits give low values. 330,000 tested, 0.2% active. activity change, negative = inhibition, % at 11.5 µM. P16473;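 active means activity change below a set negative limit, meaning inhibition stronger than a set level, cut at about -70% in these data; inconclusive means activity change between two set negative limits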; further: on the % scale 0 is the no-effect control and ±100 the full control effect
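Read-out is FRET at 665 nm (cryptate excitation 337 nm) from a cryptate-tagged anti-cAMP antibody, competed by cell cAMP against cAMP-d2. Compounds are tested on freshly harvested TSHR cells challenged with 4nM TSH (EC80) for 2 hours at 37 deg C.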
An asterisk follows results filed as active; ? = inconclusive; . = no result shown.

SMILES | B2AR arrestin | DRD3 agonist | D3 antag | TSHR antag
O=C1N[C@@H](Cc2ccccc2)COC(=O)[C@H](Cc2ccc(F)cc2)C/C=C\C[C@@H]1CC(=O)N(CCO)Cc1ccccc1 | 0.0% | -25.0 | -65.1* | 26.6
COc1ccc(N2CCN(CCCNC(=O)c3ccc(CS(=O)(=O)c4ccc(OC)cc4)o3)CC2)cc1 | 0.0% | 18.3 | -11.5 | -14.4
CCOC(=O)c1cc(S(=O)(=O)Nc2cc(F)ccc2C)[nH]n1 | . | -10.6 | . | .
S=C(NCc1ccc2c(c1)OCO2)NC1CCN(Cc2ccccc2)CC1 | -0.8% | -20.3 | -59.8* | 1.9
CC(=O)C[C@H]1c2ccccc2S(=O)(=O)N1C1CCCC1 | . | -26.6 | -167.8* | .
O=C(NCCCN1CCN(c2cccc(Cl)c2)CC1)C1(S(=O)(=O)c2ccc(Cl)cc2)CC1 | 0.2% | 11.1 | -56.5* | 3.4
Cc1ccccc1OCCNCC(C)O (centres undefined) | -1.2% | -12.0 | -56.6* | -2.8
CN(CC(=O)NC1CCN(Cc2ccccc2)CC1)S(=O)(=O)c1ccc(Br)s1 | -0.5% | -20.3 | -56.1* | 32.8
COc1ccc(-n2nc(C(=O)NCC(=O)Nc3cc(Cl)c(OC)cc3OC)c3ccccc3c2=O)cc1 | 0.0% | 3.7 | -1.0 | 0.5
CCC(=O)N1CCc2cc(Br)cc(S(=O)(=O)N3CCCC(C(=O)O)C3)c21 (centres undefined) | 0.1% | 21.0 | 3.8 | -8.3
O=S(=O)(c1ccc(Br)s1)N1CCN(c2ncccn2)CC1 | -1.7% | -17.5 | -79.0* | 3.8
Nc1nnc(SCC(=O)OCC(=O)c2ccccc2Br)s1 | 0.0% | -26.6 | -58.4* | -19.1
Nc1c(C(=O)O)ccc2c1C(=O)c1ccccc1C2=O | 0.2% | -11.5 | ? | -17.7
CCN(CC)C(=O)c1n[nH]c(=O)c2ccccc12 | -0.2% | 5.4 | -95.6* | 9.0
Cc1ccc(-c2nc(S(=O)(=O)c3ccccc3)c(SCC(=O)NC3CCCCC3)o2)cc1 | . | 1.0 | . | .
CCCC(=O)NC1=C(Cl)C(=O)c2ccccc2C1=O | . | -28.0 | -67.7* | .
COc1ccccc1Nc1nc(N)nc(CSc2nc(C)cc(C)n2)n1 | -0.8% | 3.5 | 12.2 | 3.3
O=C(CCN1CCN(Cc2ccccc2)CC1)Nc1cccc(Cl)c1 | 0.2% | 0.3 | -58.8* | -4.1
CCCn1c(=O)c(C(=O)Nc2ccccc2C(=O)OCC)c(O)c2ccccc21 | 0.2% | 37.0* | 27.8 | -5.5
O=C(Nc1ccccc1Oc1cccnc1)C1CCCN(C/C=C/c2ccccc2)C1 (centres undefined) | -0.8% | -41.3 | -60.5* | 15.1
CC(=O)Nc1ccc(S(=O)(=O)Nc2nc3ccc([N+](=O)[O-])cc3s2)cc1 | 0.1% | 4.0 | -12.1 | 23.2
CC(C)CCN1CCC(CN2C(=O)C(=O)NC[C@@H]2Cc2ccccc2)CC1 | . | -5.5 | 8.9 | .
COc1ccc(C(CNC(=O)c2ccccc2C)N2CCCC2)cc1 (centres undefined) | -0.1% | -34.1 | -85.3* | 1.0
COc1ccnc(CSC(N)=Nc2cccc(C(F)(F)F)c2)c1 | 0.3% | -23.3 | -50.8* | 5.5
CC1CCCN(S(=O)(=O)c2cccc(C(=O)NCc3ccco3)c2)C1 (centres undefined) | -0.2% | 5.9 | ? | 24.0
SMILES | B2AR arrestin | DRD3 agonist | D3 antag | TSHR antag
COc1cc(OC)c(N(C)C(=O)Cn2ncc3c([nH]c4ccccc43)c2=O)cc1Cl | . | 18.4 | . | .
CCN(CC)C(=O)Cn1c(=O)n(-c2ccccc2)c(=O)c2sccc21 | -0.1% | 1.9 | 16.2 | -80.9*
COc1ccc(N=C2C(=S)N(c3ccc(OC)cc3)C(=NS(=O)(=O)c3ccccc3)N2c2ccccc2)cc1 | . | 4.3 | -9.1 | .
COc1ccc(C)cc1NC(=O)N1CCCn2nc(C)cc21 | . | 2.6 | . | .
CCOc1ccc(Cl)cc1-c1cc(C(=O)NCc2ccccc2)[nH]n1 | . | -16.1 | -18.7 | .
C[C@H](NC(=O)c1ccccc1Cl)C(=O)OCC(=O)NNC(=O)c1cccs1 | 0.5% | -15.0 | -55.1* | 3.4
O=[N+]([O-])c1ccc(N2CCN(Cc3ccccc3)CC2)s1 | -0.7% | -8.8 | -65.7* | 1.0
